A selection: hits, their analogues and other compounds. The true share with any hit is near 6.7%.
C diff growth: C. difficile growth inhibitors, primary screen, HTS. Clostridium difficile clinical isolate growth, OD600, 24 h; active compounds read low. growth activity, negative = inhibition, % at 16 µg/mL (by protocol). 86,000 tested, 0.25% active;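 active = mean growth activity at or below -80% and every replicate also at or below -80%; inconclusive = mean at or below -80% but some replicate above -80%; inactive = mean growth activity above -80%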;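 note: 0% = DMSO wells and -100% = levofloxacin 16 µg/mL wells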
Pf Dd2 growth: P. falciparum Dd2 growth inhibitors, primary screen, SYBR Green fluorescence, single dose replicates. 72 h; active compounds read low. activity change, % at 10 µM. 94,000 tested, 2.3% active; in the data active = activity change below about -80%; inconclusive = no clear call, values can overlap the other calls
T cruzi growth-1: T. cruzi intracellular proliferation inhibitors, primary screen, cell-based, beta-gal Tulahuen parasites, NIH3T3 host, luminescence; T. cruzi beta-gal in NIH3T3, GalScreen luminescence, 90 h; AID 624255, 2012; 77,000 tested, 5.9% active; inhibition, % at 8.34 µM;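 active = mean inhibition above about 93%, with at least 55% of replicates each passing it, limit read from the data, passing the limit was not always enough; inconclusive = only one of those two conditions holds; inactive = neither condition holds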
T cruzi growth-2: T. cruzi intracellular proliferation inhibitors, confirmation, cell-based, NIH3T3 host, beta-gal parasite, luminescence, cherry-pick. T. cruzi beta-gal in NIH3T3, GalScreen luminescence, 90 h. shares compounds with T cruzi growth-1. 5,600 tested, 72% active. inhibition, % at 8.35 µM;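 active = mean replicate inhibition above about 95% and at least 55% of replicates individually reaching it, limit read from the data; inconclusive = only one of the two criteria is met; inactive = neither criterion is met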
T cruzi growth-3: inhibitors of intracellular T. cruzi replication, confirmation, NIH3T3 host cells, beta-gal parasites, cherry-pick, set 2; shares compounds with T cruzi growth-1; T. cruzi beta-gal in NIH3T3, GalScreen luminescence, 90 h; inhibition, % at 2.09 µM; 5,600 tested, 21% active; AID 651740, 2012;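 active = mean inhibition above about 95%, with at least 55% of replicates also reaching it, limit read from the data; inconclusive = meets just one of the two conditions; inactive = meets neither condition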;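 note: plate controls were neutral control median for no effect and positive control median for full effect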
NIH3T3 tox: cytotoxicity in mouse NIH/3T3 fibroblasts, confirmation, cytotoxicity control for T. cruzi proliferation inhibitor project, cell-based, cherry-pick, single point; shares compounds with T cruzi growth-1; 5,600 tested, 14% active; cytotoxicity (signal decrease), % at 8.35 µM; AID 651742, 2012; NIH/3T3 viability, CellTiter-Glo ATP luminescence, 90 h;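 active = mean signal decrease across replicates above about 35% based on untreated-well scatter, with enough replicates individually passing, limit read from the data; inconclusive = no rule stated though some were filed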;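 note: 0% = median of neutral control wells and 100% = median of positive control wells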
NIH3T3 tox 2: NIH/3T3 fibroblast cytotoxicity, confirmation, cytotoxicity control, cell-based, cherry-pick, single point, set 2 | shares compounds with T cruzi growth-1 | NIH/3T3 viability, CellTiter-Glo ATP luminescence, 90 h | inhibition, % at 24.9 µM | 5,600 tested, 56% active;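 active = mean loss of cell viability signal at or above a set limit, and enough replicates individually reaching it; inconclusive = meets only the mean limit or only the replicate share; inactive = meets neither condition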;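 note: 0% = median of neutral control wells and 100% = median of positive control wells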
Numbers without * were called inactive.

Screening O=C(CN1CCOCC1)N1CCCCN2[C@H](C1)[C@@H](c1ccc(/C=C/c3ccccc3)cc1)[C@@H]2CO returned C diff growth -8.1, Pf Dd2 growth -11.8 and T cruzi growth-1 83.0.
Screening CC(=O)N(C)C[C@@H]1Oc2cc(C#CC3CCCC3)ccc2S(=O)(=O)N([C@@H](C)CO)C[C@H]1C returned C diff growth -3.3, Pf Dd2 growth -41.6 and T cruzi growth-1 57.9.
COc1ccc(S(=O)(=O)N2C[C@@H](O)COC[C@H]3O[C@@H](CC(=O)NCc4ccc(Cl)c(Cl)c4)CC[C@@H]32)cc1 was read as C diff growth -2.4, Pf Dd2 growth -67.8, T cruzi growth-1 118.0*, T cruzi growth-2 107.0*, T cruzi growth-3 24.8, NIH3T3 tox 7.7 and NIH3T3 tox 2 25.8.
For CC(C)NC(=O)N1[C@@H](C#N)[C@@H](c2ccc(C#CC3CCCC3)cc2)[C@@H]1CO the results were C diff growth 2.9, Pf Dd2 growth -7.5, T cruzi growth-1 105.3*, T cruzi growth-2 101.4*, T cruzi growth-3 77.4, NIH3T3 tox 8.1 and NIH3T3 tox 2 27.2*.
`COCC#Cc1ccc([C@@H]2[C@H]3CN(C(=O)CN(C)C)CCCCN3[C@H]2CO)cc1` gave C diff growth -2.0, Pf Dd2 growth 6.0, T cruzi growth-1 109.1*, T cruzi growth-2 inconclusive, T cruzi growth-3 13.3, NIH3T3 tox -11.9 and NIH3T3 tox 2 6.1.
Screening C[C@H](CO)N1C[C@H](C)[C@@H](CN(C)C(=O)Nc2ccc(F)cc2)Oc2cc(-c3ccc(F)cc3)ccc2S1(=O)=O returned Pf Dd2 growth -40.0, T cruzi growth-1 117.8*, T cruzi growth-2 96.4*, T cruzi growth-3 46.2, NIH3T3 tox 44.2* and NIH3T3 tox 2 45.5*.
C[C@@H]1CN([C@H](C)CO)S(=O)(=O)c2ccc(C3=CCCCC3)cc2O[C@H]1CN(C)C(=O)Cc1ccncc1 was read as C diff growth -1.9, Pf Dd2 growth -78.6, T cruzi growth-1 99.6*, T cruzi growth-2 102.9*, T cruzi growth-3 66.5, NIH3T3 tox 27.7 and NIH3T3 tox 2 35.9*.
For CCNC(=O)[C@@H]1[C@@H](CO)[C@@H]2Cn3c(ccc(-c4ccccc4)c3=O)[C@@H]2N1C(=O)C1CCC1 the results were C diff growth 1.7, Pf Dd2 growth 2.5 and T cruzi growth-1 15.9.
For C[C@@H]1CN([C@H](C)CO)S(=O)(=O)c2ccc(-c3cccc(C(=O)N(C)C)c3)cc2O[C@@H]1CN(C)C(=O)Nc1ccc(F)cc1 the results were C diff growth -2.5, Pf Dd2 growth -19.4 and T cruzi growth-1 21.8.
`C[C@@H]1CN([C@H](C)CO)C(=O)c2cc(C#Cc3ccccn3)cnc2O[C@H]1CN(C)Cc1ccncc1` gave C diff growth 0.1, Pf Dd2 growth 8.8, T cruzi growth-1 106.6*, T cruzi growth-2 103.8*, T cruzi growth-3 39.0, NIH3T3 tox -14.1 and NIH3T3 tox 2 2.2.
C[C@H]1CCCCO[C@@H](CN(C)Cc2ccc(C(F)(F)F)cc2)[C@@H](C)CN([C@@H](C)CO)C(=O)c2cc(NC(=O)CCC(F)(F)F)ccc2O1 was read as C diff growth -0.5, Pf Dd2 growth -44.6 and T cruzi growth-1 78.9.
Cc1ccc(-c2cnc3c(c2)C(=O)N([C@@H](C)CO)C[C@H](C)[C@H](CN(C)C(=O)Cc2ccccc2)O3)cc1 was read as C diff growth 1.5, Pf Dd2 growth -24.7 and T cruzi growth-1 3.8.
C/C=C/c1ccc([C@H]2[C@@H](CO)N3CCCCN(S(=O)(=O)c4ccccc4)C[C@@H]23)cc1 was read as C diff growth 1.5, Pf Dd2 growth 19.6, T cruzi growth-1 101.5*, T cruzi growth-2 99.9*, T cruzi growth-3 -16.1, NIH3T3 tox 4.3 and NIH3T3 tox 2 2.4.
For COc1ccc2c3c(n(C)c2c1)[C@H](CO)N(C(=O)c1ccc(F)cc1)CC31CN(CC2CCOCC2)C1 the results were C diff growth -6.8 and Pf Dd2 growth -41.8.
`O=S(=O)(c1ccc(F)cc1)N1CCCCN2[C@H](C1)[C@@H](c1ccc(-c3ccccc3)cc1)[C@@H]2CO` gave C diff growth 6.3, Pf Dd2 growth 10.2, T cruzi growth-1 102.7*, T cruzi growth-2 107.6*, T cruzi growth-3 73.8, NIH3T3 tox 13.3 and NIH3T3 tox 2 61.9*.
For COc1cc(CN2CC3(CN(C(C)=O)C3)c3c([nH]c4cc(OC)ccc34)[C@@H]2CO)cc(OC)c1 the results were Pf Dd2 growth 15.9.
For CCNC(=O)C[C@@H]1C=C[C@@H](NC(=O)C2CC2)[C@H](CO)O1 the results were C diff growth 2.2 and Pf Dd2 growth 14.2.
`C[C@@H]1CN([C@H](C)CO)S(=O)(=O)c2ccc(Br)cc2O[C@@H]1CN(C)Cc1cccnc1` gave C diff growth 3.5 and Pf Dd2 growth 11.6.
C[C@@H]1CN([C@@H](C)CO)C(=O)Cc2cc(NC(=O)CCN3CCOCC3)ccc2O[C@H]1CN(C)C was read as C diff growth 0.4 and Pf Dd2 growth 5.9.
Screening Cn1cnc(S(=O)(=O)N2CCCCN3[C@H](C2)[C@H](c2ccc(-c4ccccc4)cc2)[C@@H]3CO)c1 returned C diff growth -3.2, Pf Dd2 growth 6.5, T cruzi growth-1 103.5*, T cruzi growth-2 6.0, T cruzi growth-3 10.9, NIH3T3 tox -12.4 and NIH3T3 tox 2 -16.0.
`CO[C@H](CN(C)S(=O)(=O)c1ccc(F)cc1)[C@H](C)CN([C@@H](C)CO)S(=O)(=O)c1cccc(Cl)c1` gave Pf Dd2 growth -29.9 and T cruzi growth-1 91.3.
